# Laboratory results from PubChem BioAssay AID489042 (NMMLSC, 2010).
# Values without a mark were called inactive. Active and inactive are the calls of the source. Cut-off read from the data, not from the text of the source: active = inhibition score above about 11; inactive = the rest.
# Assay: S. cerevisiae short- and long-term growth effects – BY4741, OD595, 24 h, dose response (AID 489042)
# Conditions: stronger effect = higher value
row,Structure (SMILES),inhibition score
1,C#CCSc1nnc(-c2ccc([N+](=O)[O-])cc2)o1,0
2,CC(C)CSc1nnc2c3ccccc3n(C)c2n1,0
3,COc1ccc2nc3cccc(OC)c3nc2c1,10
4,CNC(=O)c1cccc2nc3ccccc3nc12,21 (active)
5,O=C(/C=C/c1cccs1)NC(=S)NNC(=O)Cc1cccs1,21 (active)
6,COC(=O)c1cccc2nc3c(C(C)O)cccc3nc12 (stereo not given),0
7,CSc1nnc2c3cc(F)ccc3n(C)c2n1,21 (active)
8,O=C1c2c(O)ccc(O)c2C(=O)c2c(NCCNCCO)ccc(NCCNCCO)c21,0
9,O=C(O)c1cnc2ccccc2n1,0
10,O=C(OCc1c(F)cccc1Cl)c1cnc2ccccc2n1,0
